rCAG RNA binder: binds r(CAG) RNA repeats. r(CAG) RNA repeat, TO-PRO-1 dye displacement fluorescence. inhibition, % at 3 µM. 370,000 compounds, 1.3% hits. AID 651821;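 active = inhibition above the plate cutoff, the mean of all test compounds on that plate plus 3 SD, cut at about 35% in these data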;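 note: higher means more dye released from RNA so lower well fluorescence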
PG9 binder: binds the HIV-1 gp120 antibody PG9; TR-FRET gp120-PG9 antibody binding; inhibition, % at 6.7 µM; 360,000 compounds, 0.43% hits; AID 624416; in the data active = inhibition above about 8.5%
HGIII-sPLA2 inh: Inhibits HGIII-sPLA2 liposome hydrolysis, primary screen; Q9NZ20; QFRET BODIPY PC-A2 liposome hydrolysis, fluorescence; inhibition, % at 12.2 µM; 370,000 compounds, 0.56% hits; AID 743126;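 active = inhibition above mean plus 3 SD of compounds lying within the high and low control bounds, cut at about 19% in these data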
Target sequence (Q9NZ20 whole entry, looked up): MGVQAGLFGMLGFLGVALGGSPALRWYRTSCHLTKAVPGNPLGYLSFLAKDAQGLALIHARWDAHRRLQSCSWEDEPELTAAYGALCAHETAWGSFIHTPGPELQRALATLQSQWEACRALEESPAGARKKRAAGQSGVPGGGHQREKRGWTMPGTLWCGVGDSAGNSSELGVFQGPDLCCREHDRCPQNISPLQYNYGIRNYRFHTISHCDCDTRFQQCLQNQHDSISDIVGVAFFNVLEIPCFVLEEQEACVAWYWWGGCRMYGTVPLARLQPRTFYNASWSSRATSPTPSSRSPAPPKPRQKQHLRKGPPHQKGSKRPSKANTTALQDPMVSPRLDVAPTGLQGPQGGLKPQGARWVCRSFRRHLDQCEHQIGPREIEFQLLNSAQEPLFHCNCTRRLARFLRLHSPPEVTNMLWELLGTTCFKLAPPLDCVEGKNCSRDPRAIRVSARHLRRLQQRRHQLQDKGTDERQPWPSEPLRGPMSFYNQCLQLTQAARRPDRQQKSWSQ
MsrA act: bovine methionine sulfoxide reductase A activation; purified bovine MsrA, absorbance read-out; activation, % at 10.6 µM; 360,000 compounds, 0.3% hits; in the data active = activation above about 7.5%
MsrA inhibitor: bovine MsrA inhibition. purified bovine MsrA, absorbance read-out. inhibition, % at 15.5 µM. 360,000 compounds, 0.75% hits; in the data active = inhibition above about 4.5%
rCAG bind conf: r(CAG) RNA repeat binding, confirmation; 4,300 compounds, 70% hits; inhibition, % at 3 µM; TO-PRO-1 dye displacement fluorescence; AID 652065; shares compounds with rCAG RNA binder;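 active = inhibition above a per-plate cutoff, the mean inhibition of sample wells plus 3 SD, cut at about 35% in these data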;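 note: loss of TO-PRO-1 fluorescence as compound displaces dye from 1x1 AA loop RNA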
dCAG dye counter: disrupts DNA CAG TO-PRO-1 complex, flagging rCAG hits; shares compounds with rCAG RNA binder; d(CAG) DNA oligo TO-PRO-1 dye displacement, fluorescence; inhibition, % at 3 µM; 4,300 compounds, 94% hits; AID 652068;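 active = inhibition above its plate's cutoff, the mean test-well inhibition plus 3 SD, cut at about 4.8% in these data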;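 note: hits displace the dye from DNA and so lower well fluorescence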
A number is an active result. Hits are enriched below; roughly 3.2% of the tested compounds scored in any of these assays.

Results for CCCCc1ccc(CC(=O)Nc2cc(S(=O)(=O)N3CCOCC3)ccc2O)cc1 ?
rCAG RNA binder: 48; PG9 binder: inactive; HGIII-sPLA2 inh: inactive; MsrA act: inactive; MsrA inhibitor: inactive; rCAG bind conf: 51; dCAG dye counter: 16

What do the screens show for `CCN(CC)S(=O)(=O)c1ccc2oc(C(=O)O)c(C)c2c1`?
rCAG RNA binder: inactive; PG9 binder: inactive; HGIII-sPLA2 inh: inactive; MsrA act: inactive; MsrA inhibitor: inactive

What do the screens show for `COc1ccc(-n2c(O)c(/C=N/NS(=O)(=O)c3cc(C)ccc3C)c3ccccc3c2=O)cc1OC`?
rCAG RNA binder: 49; PG9 binder: inactive; HGIII-sPLA2 inh: inactive; MsrA act: inactive; MsrA inhibitor: inactive; rCAG bind conf: 73; dCAG dye counter: 33

Results for COc1ccc(C)cc1NC(=O)NNC(=O)c1ccoc1C ?
rCAG RNA binder: inactive; PG9 binder: inactive; HGIII-sPLA2 inh: inactive; MsrA act: inactive; MsrA inhibitor: inactive

How did O=C(O)c1cccc(NC(=O)c2cn(-c3ccccc3)nc2-c2ccc(F)cc2)c1 do in these assays?
rCAG RNA binder: 38.4; PG9 binder: inactive; HGIII-sPLA2 inh: inactive; MsrA act: inactive; MsrA inhibitor: inactive; rCAG bind conf: inactive; dCAG dye counter: 5.5

How did COc1cccc(/C(O)=C2/C(=O)C(=O)N(CCN3CCOCC3)C2c2cccnc2)c1 (stereo not given) do in these assays?
rCAG RNA binder: inactive; PG9 binder: inactive; HGIII-sPLA2 inh: inactive; MsrA act: inactive; MsrA inhibitor: inactive

Results for COc1cccc(/C=C2\SC(=S)N(NS(=O)(=O)c3ccc(C)cc3)C2=O)c1OC ?
rCAG RNA binder: 75; PG9 binder: inactive; HGIII-sPLA2 inh: inactive; MsrA act: inactive; MsrA inhibitor: inactive; rCAG bind conf: 66; dCAG dye counter: 28

Results for COC(=O)C1CN(Cc2ccccc2)CCS(=O)(=O)N1Cc1ccc(Cl)cc1 (stereo not given) ?
rCAG RNA binder: inactive; HGIII-sPLA2 inh: inactive

Results for Cc1ccc(-n2cccc2/C=C2/C(=N)N3C(=NC2=O)SN=C3S(C)(=O)=O)cc1Cl ?
rCAG RNA binder: 89; PG9 binder: inactive; HGIII-sPLA2 inh: inactive; MsrA act: inactive; MsrA inhibitor: inactive; rCAG bind conf: 92; dCAG dye counter: 73

What do the screens show for `O=c1c2cc3cccnc3nc2ncn1Cc1cccs1`?
rCAG RNA binder: inactive; HGIII-sPLA2 inh: inactive

Results for CN1Cc2nnn(CC3CCCCC3)c2-c2ccccc2S1(=O)=O ?
rCAG RNA binder: inactive; HGIII-sPLA2 inh: inactive

How did Cc1cc(NS(=O)(=O)c2ccc(NC(=O)CSc3nnc(-c4ccc(Cl)cc4)n3Cc3ccco3)cc2)nc(C)n1 do in these assays?
rCAG RNA binder: 38.5; HGIII-sPLA2 inh: inactive; rCAG bind conf: 41.0; dCAG dye counter: 14.1

How did O=C(NC1CCCCC1)c1nc(-c2c(F)cccc2F)oc1-c1ccccc1 do in these assays?
rCAG RNA binder: inactive; PG9 binder: inactive; HGIII-sPLA2 inh: inactive; MsrA inhibitor: inactive

How did CCOC(=O)c1c(NC(C)=O)sc(/C(C)=N/Nc2ccc(C(=O)O)cc2)c1C do in these assays?
rCAG RNA binder: 40.0; PG9 binder: inactive; HGIII-sPLA2 inh: inactive; MsrA act: inactive; MsrA inhibitor: inactive; rCAG bind conf: inactive; dCAG dye counter: inactive

Results for Cc1ccccc1Cn1cc(COC(=O)NCC(C)C)nn1 ?
rCAG RNA binder: inactive; HGIII-sPLA2 inh: inactive

What do the screens show for `CCCCC(NC(=O)Cc1c(C)c2cc3c(-c4ccccc4)coc3c(C)c2oc1=O)C(=O)O` (stereo not given)?
rCAG RNA binder: 37; PG9 binder: inactive; HGIII-sPLA2 inh: inactive; MsrA act: inactive; MsrA inhibitor: inactive; rCAG bind conf: 65; dCAG dye counter: 24

Results for CCCc1cc(C(=O)Nc2cccc(-c3nn[nH]n3)c2)sc1C ?
rCAG RNA binder: 39.8; PG9 binder: inactive; HGIII-sPLA2 inh: inactive; MsrA act: inactive; MsrA inhibitor: inactive; rCAG bind conf: 35.4; dCAG dye counter: 8.5

Results for Cc1ccc(S(=O)(=O)NC(=O)C2(C)CCN2C(=O)C2(c3ccc(Cl)cc3)CCC2)cc1 (stereo not given) ?
rCAG RNA binder: 42.5; PG9 binder: inactive; HGIII-sPLA2 inh: inactive; MsrA act: inactive; MsrA inhibitor: inactive; rCAG bind conf: 38.7; dCAG dye counter: 10.0

How did Cc1ccc(S(=O)(=O)Nc2cc(-c3ccc(Cl)cc3)nn2C)cc1 do in these assays?
rCAG RNA binder: 48; PG9 binder: inactive; HGIII-sPLA2 inh: inactive; MsrA act: inactive; MsrA inhibitor: inactive; rCAG bind conf: 48; dCAG dye counter: 11

What do the screens show for `CC(=O)Nc1ccc(C=NNc2ccc([N+](=O)[O-])cc2S(=O)(=O)Nc2ccccc2C(=O)O)cc1`?
rCAG RNA binder: 57; PG9 binder: inactive; HGIII-sPLA2 inh: inactive; MsrA act: inactive; MsrA inhibitor: inactive; rCAG bind conf: 89; dCAG dye counter: 65

How did CC(C)c1nc(SCC(=O)NC2CCCCC2)c2ccccc2n1 do in these assays?
rCAG RNA binder: inactive; PG9 binder: inactive; HGIII-sPLA2 inh: inactive; MsrA act: inactive; MsrA inhibitor: inactive

How did COc1cc(/C=C2\SC(=Nc3ccccc3)N(CCc3c[nH]c4ccccc34)C2=O)ccc1OC(C)C(=O)O (stereo not given) do in these assays?
rCAG RNA binder: inactive; PG9 binder: inactive; HGIII-sPLA2 inh: inactive; MsrA act: inactive; MsrA inhibitor: inactive

How did N/C(=N\N=C\c1ccc([N+](=O)[O-])cc1)c1nonc1N do in these assays?
rCAG RNA binder: inactive; PG9 binder: inactive; HGIII-sPLA2 inh: inactive; MsrA act: inactive; MsrA inhibitor: inactive

Results for Cc1ccc(C(=O)Oc2ccc(/C=C3\C(=N)N4N=C(N5CCOCC5)SC4=NC3=O)cc2)cc1 ?
rCAG RNA binder: inactive; PG9 binder: inactive; HGIII-sPLA2 inh: inactive; MsrA act: inactive; MsrA inhibitor: inactive

What do the screens show for `O=C(O)/C=C/c1cn(-c2ccccc2)nc1-c1ccccc1`?
rCAG RNA binder: inactive; PG9 binder: inactive; HGIII-sPLA2 inh: inactive; MsrA act: inactive; MsrA inhibitor: inactive

Results for C[C@H]1O[C@@H](n2c3ccc(Cl)cc3c3ccc4c5cc(Cl)ccc5[nH]c4c32)[C@H](O)[C@H](O)[C@H]1O ?
rCAG RNA binder: 78; HGIII-sPLA2 inh: inactive; rCAG bind conf: 54; dCAG dye counter: 43

What do the screens show for `c1coc(-c2nc(N=C3N=c4ccccc4=N3)[nH]c2-c2ccco2)c1`?
rCAG RNA binder: 39; PG9 binder: inactive; HGIII-sPLA2 inh: inactive; MsrA act: inactive; MsrA inhibitor: inactive; rCAG bind conf: inactive; dCAG dye counter: 19

What do the screens show for `O=C(CSc1nc2ccccc2s1)Nc1cc(S(=O)(=O)N2CCOCC2)ccc1O`?
rCAG RNA binder: 49; PG9 binder: inactive; HGIII-sPLA2 inh: inactive; MsrA act: inactive; MsrA inhibitor: inactive; rCAG bind conf: 40; dCAG dye counter: 16

Screens as filed in PubChem.
